This is a sample that favours compounds with a hit; in the whole collection about 19% have one here.
DT40 TDP1 no CPT: qHTS for Inhibitors of human tyrosyl-DNA phosphodiesterase 1 (TDP1): qHTS in cells in absence of CPT | DT40 Tdp1-/- hTDP1 cells, no CPT, ATP luminescence, 48 h | Potency, µM (doses to about 46.2 µM), hits mostly inhibitors | hit rate 15% among 420,000 | AID 686978, 2013; also: nearly all actives have a fitted effect of over 55% in size
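Chicken DT40 Tdp1-/- cells stably complemented with human TDP1 were seeded at 400 cells/well with DMSO in place of 20 nM camptothecin. After compound pinning, cells grew at least 48 hr at 37 °C; viability read by CellTiter-Glo luminescence.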
HT1080 IDH1KD tx: HT-1080 IDH1 knockdown cell toxicity (counter line). HT-1080 IDH1 knockdown viability, ATP luminescence, 48 h. Potency, µM (top dose mostly 46.1 µM), usual class: cytotoxic. hit rate 2% among 360,000. AID 686971
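% activity derives from luminescence (CellTiter-Glo), normalised to DMSO and no-cell wells. HT-1080-IDH1KD cells, 750/well, had 48 h compound exposure at 37 °C.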
IL-1B inflam inh: inflammasome signaling inhibition, IL-1 beta readout | THP-1 LPS/ATP IL-1B secretion, AlphaLISA, 16 h; stronger effect = lower value | activity change, % at 57.5 µM | hit rate 4.7% among 360,000; in the data active = activity change below about -50%; inconclusive = mostly about -30% to -49%
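Secreted IL-1B measured by AlphaLISA bead assay after 16 h compound exposure of THP-1 cells; compounds (final up to 57.5 uM) added 1 h before LPS (250 ng/mL) and ATP (1.25 mM) stimulation; lower signal means less secretion.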
TDP1 cell CPT: DT40-hTDP1 cell growth loss with CPT; hit rate 12% among 420,000; Potency, µM (series often up to 46.2 µM), usual class: inhibitors; chicken DT40 Tdp1-/-;hTDP1 cells + 20 nM CPT, ATP luminescence, 48 h; also: nearly all actives have a fitted effect of over 55% in size
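Chicken DT40 Tdp1-/- cells complemented with human TDP1, 400 cells/well, exposed to compounds plus 20 nM camptothecin for at least 48 h at 37 C; viability read as ATP content by CellTiter-Glo luminescence.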
HT1080-NT tox: kills 2HG-producing HT-1080-NT fibrosarcoma cells; Potency, µM (titrated, usually from 46.1 µM), most hits filed as cytotoxic; HT-1080-NT fibrosarcoma viability, CellTiter-Glo ATP luminescence, 48 h; AID 686970; hit rate 1.6% among 360,000;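 also: NT is the 2HG producing partner of a matched IDH1 knockdown line; nearly all actives have a fitted effect of over 55% in size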
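Viability of the 2HG-overproducing fibrosarcoma line after 48 hours of compound exposure at 37 degrees C was determined by luminescence with CellTiter-Glo, and concentration-effect curves were then fitted and categorized.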
ELG1 repair inh: blocks ELG1-dependent DNA repair in HEK293T cells | HEK293T ELG1-luciferase reporter, luminescence, 16 h; DNA damage induced by 5-fluorouridine | Potency, µM (series often up to 46.1 µM), most hits filed as inhibitors | hit rate 2.3% among 330,000; also: nearly all actives have a fitted effect of over 55% in size
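Reporter activity after DNA damage by 5-fluorouridine is monitored. Compound-treated cells incubate 16 hr at 37 °C, then ONE-Glo is added for 30 min before luminescence reading.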
A number is an active result; . = inactive; ? = inconclusive; / = no result shown; [ ] = another dose, or the depositor's remark. Unless noted, calls follow the shape of the dose curve; as a rule, active = well fitted curve in the direction sought with a large enough effect; inconclusive = small, poorly fitted or top-dose-only effect, or another doubt; inactive = no such curve, though single readings can be large; an effect the other way counts as inactive or inconclusive.

SMILES	DT40 TDP1 no CPT	HT1080 IDH1KD tx	IL-1B inflam inh	TDP1 cell CPT	HT1080-NT tox	ELG1 repair inh
Cc1nc(C)c(C(=O)OCC(=O)Nc2ccc(C)c(C)c2)s1	?	.	.	.	.	/
Cc1cc2c(c(=O)n1Cc1ccccn1)C(c1ccc3c(c1)OCO3)C(C#N)=C(N)O2 (configuration not stated)	?	.	.	.	.	.
Cc1ccc(Nc2nc(N)nc(CN3CCN(Cc4ccc5c(c4)OCO5)CC3)n2)cc1	18µM	.[9.24 µM]	?	18µM	.	?
CCC(=O)NC1CC(=O)N(c2ccc3c(c2)OCCO3)C1 (configuration not stated)	.	/	/	.	/	/
CC1=C(C(=O)Nc2ccc(Cl)cc2)C(c2ccccc2F)n2nc(SCc3cccc(Cl)c3)nc2N1 (configuration not stated)	23µM	/	/	?	/	/
COCCCNC(=O)c1ccc(Cn2c(=O)c3ccccc3n(Cc3cc(C)ccc3C)c2=O)cc1	.	.	.	.	.	?
CCCCCCCNC(=O)C1(CC2CC(c3ccc(Cl)cc3)=NO2)CCN(C(=O)C2(C)CC2)CC1 (configuration not stated)	16µM	.	?	?	.	?
Cc1ccccc1OCC(=O)N(Cc1ccc(N(C)C)cc1)CC1CCCO1 (configuration not stated)	21µM	/	/	?	/	/
CCOC(=O)C(C)Sc1ncc(OC)c(Sc2ccc(Cl)cc2)n1 (configuration not stated)	.	.	.	.	.	.
Cc1ccc(C)c(S(=O)(=O)n2nc(C)c(S(=O)(=O)N3CCCCCC3)c2C)c1	.	/	/	.	/	/
COc1ccc(S(=O)(=O)N(CC(=O)Nc2cccnc2)c2ccc(C)cc2)cc1OC	.	/	/	.	/	/
Cc1cccc(Nc2nnc(-c3ccc(C)c(S(=O)(=O)NCC4CCCO4)c3)c3ccccc23)c1 (configuration not stated)	6.51µM	/	/	23.1µM	/	/
Cc1ccc(Cl)cc1N1CCN(C(=O)CSc2cc(=O)n(C)c3ccccc23)CC1	7.3µM	/	/	15µM	/	/
c1cc2c3c(cccc3c1)NC1(CCCCC1)N2	18µM	.	.	18µM	.	.
Cc1ccc(NC(=O)CN(C)C(=O)c2cccc(S(=O)(=O)NCc3ccco3)c2)cc1	.	.	.	.	.	.
NC(=O)c1ncn([C@@H]2O[C@H](CNCc3ccc(-c4cc(C(F)(F)F)ccc4Cl)o3)[C@@H](O)[C@H]2O)n1	.	.	.	.	.	/
CCCC(C)(C)C(=O)N1CCC1(C)C(=O)Nc1cccc2ccccc12 (configuration not stated)	10µM	.	.	21µM	.	/
CCN(CC)c1ccc(/C=N/Nc2nc(C)cc(=O)[nH]2)c(O)c1	0.021µM	?	.	0.021µM	.	?
Cc1ccc(S(=O)(=O)N2CCOC2CNC(=O)C(=O)NCCCc2ccccc2)cc1 (configuration not stated)	18.4µM	.	.	?	.	?
CC(O)[C@@]1(O)CC[C@H]2[C@@H]3CC[C@H]4C[C@@H](O)CC[C@]4(C)C3=CC[C@@]21C (some centres not stated)	.	.	.	?	.	.
COCCn1c(SCC(=O)NN2C(=O)NC(C)(c3ccccc3)C2=O)nnc1-c1ccncc1 (configuration not stated)	.	.	.	.	.	?
O=C(/C=C/c1ccccc1Cl)NC1CCCCC1	?	.	?	.	.	?
Nc1c(C(=O)Nc2ccccc2F)sc2nc3c(cc12)CCCCCC3	3.66µM	/	/	2.59µM	/	/
COc1ccc(CN(C)C(=O)CCl)cc1	2.59µM	?	-98.2	2.31µM	?	.
O=C(OCC(O)C(O)C(O)COC(=O)c1ccccc1)c1ccccc1 (configuration not stated)	.	.	.	.	.	/
Cc1ccccc1-n1c(C)nnc1SCC(=O)N(C)C1CCS(=O)(=O)C1 (configuration not stated)	.	.	.	.	.	.
